High-throughput results from PubChem.
Rows were chosen to be rich in hits. Some 3.4% of all compounds tested hit in one or more screens of this group.
MITF inh – blocks human microphthalmia-associated transcription factor | O75030 | AlphaScreen MITF homodimerization, bead proximity signal | inhibition, % at 2.6 µM | 650,000 tested, 0.91% active | AID 1259374; in the data active = inhibition above about 50%;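 also: 0% = vehicle wells with protein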
GPR151 activ – activates the human receptor GPR151; Q8TDV0; PathHunter beta-arrestin GPR151 cells, luminescence; activation, % at 11.2 µM; 650,000 tested, 1% active; AID 1508602; in the data active = activation above about 4.9%;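 also: 0% = median of compound wells and 100% = cells with positive control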
Target sequence (Q8TDV0 whole entry, looked up): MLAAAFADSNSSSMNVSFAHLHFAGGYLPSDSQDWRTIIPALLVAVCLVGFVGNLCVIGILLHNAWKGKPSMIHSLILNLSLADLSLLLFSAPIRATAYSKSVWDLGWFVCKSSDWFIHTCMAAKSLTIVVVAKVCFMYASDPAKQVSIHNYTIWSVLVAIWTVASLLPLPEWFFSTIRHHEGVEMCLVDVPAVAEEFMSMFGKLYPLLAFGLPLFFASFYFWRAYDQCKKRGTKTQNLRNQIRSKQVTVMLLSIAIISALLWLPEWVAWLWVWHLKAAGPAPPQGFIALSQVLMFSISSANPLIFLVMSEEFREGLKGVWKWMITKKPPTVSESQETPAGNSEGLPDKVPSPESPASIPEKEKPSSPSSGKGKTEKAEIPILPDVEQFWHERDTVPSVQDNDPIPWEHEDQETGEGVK
TEAD-YAP block – TEAD-YAP interaction inhibition; HEK-TIYL cells, TEAD-Gal4/YAP UAS-luciferase luminescence; inhibition, % at 9.12 µM; 640,000 tested, 1.4% active; in the data active = inhibition above about 32%;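 also: 0% = median of test compound wells and 100% = reference inhibitor wells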
FBW7 act – activators of human E3 ligase FBW7 | Q969H0 | AlphaScreen FBW7–phospho-cyclin E peptide binding, activator screen | normalized activity (activation), % at 26.1 µM | 650,000 tested, 0.13% active | AID 1259310; in the data active = normalized activity above about 1.9%;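 also: purified mutant Fbw7 with reduced substrate affinity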
An asterisk follows results filed as active.

How did COc1ccc(-c2nc(N)c3ncn(-c4ccsc4)c3n2)cc1 do in these assays?
MITF inh: 6; GPR151 activ: 0; TEAD-YAP block: 36*; FBW7 act: 0

How did COC(=O)c1ccc(C(=O)Nc2nc3c(s2)CCCC3)cc1 do in these assays?
MITF inh: -10; GPR151 activ: -4; TEAD-YAP block: -77; FBW7 act: 0

What do the screens show for `CCOC(=O)c1c(NC(=O)c2ccc(S(=O)(=O)N3CCCCCC3)cc2)sc2c1CCN(C(C)=O)C2`?
MITF inh: -2; GPR151 activ: 2; TEAD-YAP block: 10; FBW7 act: 0

Results for Cc1[nH]c2ccc(C(=O)NN)cc2c1C ?
MITF inh: -14; GPR151 activ: 0; TEAD-YAP block: 38*; FBW7 act: 0

Results for O=C(O)c1cccc(COc2ccc(CO)cc2)c1 ?
MITF inh: -21; GPR151 activ: -8; TEAD-YAP block: 79*; FBW7 act: 0

Results for CC1(C)OC(=O)C(=C/C=C/c2ccco2)C(=O)O1 ?
MITF inh: 71*; GPR151 activ: 0; TEAD-YAP block: 9; FBW7 act: 0

How did Cc1cccc(NC(=O)Oc2ccc(C(C)(C)c3ccc(OC(=O)Nc4cccc(C)c4)cc3)cc2)c1 do in these assays?
MITF inh: 1; GPR151 activ: 0; TEAD-YAP block: -2; FBW7 act: 0

How did Cc1ccccc1Cn1c(C(=O)O)c(CNCCCN2CCCC2=O)c2ccccc21 do in these assays?
MITF inh: 0; GPR151 activ: -1; TEAD-YAP block: 0; FBW7 act: 0

Results for O=C(CN1c2cccc3cccc(c23)S1(=O)=O)Nc1ccc(F)c(F)c1 ?
MITF inh: -5; GPR151 activ: 0; TEAD-YAP block: -8; FBW7 act: 0

How did Oc1c(C(c2cccs2)N2CCN(c3ccccn3)CC2)ccc2cccnc12 (configuration not stated) do in these assays?
MITF inh: 38; GPR151 activ: 1; TEAD-YAP block: 91*; FBW7 act: 0

Results for N[C@H](Cc1ccc(F)cc1)c1nc2ccc(-c3cn[nH]c3)cc2c(=O)[nH]1 ?
MITF inh: 28; GPR151 activ: 1; TEAD-YAP block: 81*; FBW7 act: 0

How did O=C(O)c1ccc(-c2nc3ccccc3s2)s1 do in these assays?
MITF inh: 14; GPR151 activ: -11; TEAD-YAP block: 10; FBW7 act: 0

What do the screens show for `CC(C)n1cnc2c(NCc3cccnc3)nc(-c3ccc(C(N)=O)cc3)nc21`?
MITF inh: 26; GPR151 activ: 0; TEAD-YAP block: 39*; FBW7 act: 0

How did S=C(NNC1=NCCCCC1)Nc1ccccc1 do in these assays?
MITF inh: -13; GPR151 activ: 0; TEAD-YAP block: 6; FBW7 act: 0

Results for COc1cc(C(=O)Nc2cc(C(=O)Nc3ccccc3SC)ccc2N2CC3CC(C2)c2cccc(=O)n2C3)cc(OC)c1OC (configuration not stated) ?
MITF inh: 12; GPR151 activ: 1; TEAD-YAP block: -12; FBW7 act: 0

What do the screens show for `Cc1ccc2nc(-c3ccc(O)cc3O)cn2c1`?
MITF inh: 0; GPR151 activ: 1; TEAD-YAP block: 80*; FBW7 act: 0

Results for Cc1nnc(SCC(=O)O)n1/N=C/c1ccc2c(c1)OCO2 ?
MITF inh: -6; GPR151 activ: 2; TEAD-YAP block: -8; FBW7 act: 0

How did CN(Cc1ccco1)C(=O)C(=O)Nc1ccc2nc3n(c(=O)c2c1)CCCCC3 do in these assays?
MITF inh: -3; GPR151 activ: -1; TEAD-YAP block: -7; FBW7 act: 0

What do the screens show for `O=C(/C=C\Nc1ccccn1)c1ccccc1`?
MITF inh: 14; GPR151 activ: -6; TEAD-YAP block: 41*; FBW7 act: 0

Results for COc1ccc(Nc2ncnc3sc4c(c23)CCC4)cc1O ?
MITF inh: 5; GPR151 activ: -1; TEAD-YAP block: 37*; FBW7 act: 0

What do the screens show for `O=C(CC12CC3CC(CC(Br)(C3)C1)C2)OCC(=O)c1ccccc1`?
MITF inh: 2; GPR151 activ: 3; TEAD-YAP block: 67*; FBW7 act: 0

Results for CC(C)(C)c1ccc(Oc2c(C(F)(F)F)oc3cc(O)ccc3c2=O)cc1 ?
MITF inh: -1; GPR151 activ: 1; TEAD-YAP block: 88*; FBW7 act: 0

How did c1cc(-n2cnc(N3CCOCC3)n2)ccc1Nc1cc2cc(-c3cn[nH]c3)ccc2cn1 do in these assays?
MITF inh: 10; GPR151 activ: 1; TEAD-YAP block: 92*; FBW7 act: 0

What do the screens show for `N#CC1=C(N)Oc2c(ccc3ccccc23)C1c1cccc([N+](=O)[O-])c1` (configuration not stated)?
MITF inh: -6; GPR151 activ: -1; TEAD-YAP block: 66*; FBW7 act: 0

What do the screens show for `COc1ccc(C(=O)N/N=C(\C)CC(=O)Nc2cccnc2)cc1OC`?
MITF inh: 8; GPR151 activ: -1; TEAD-YAP block: 34*; FBW7 act: 0

What do the screens show for `Nc1ncc(-c2ccncc2)nc1NCc1ccccc1`?
MITF inh: -2; GPR151 activ: 2; TEAD-YAP block: 7; FBW7 act: 0

What do the screens show for `CCOc1cc(/C=C(/C#N)C(=O)Nc2ccc(O)cc2)cc(Br)c1O`?
MITF inh: -9; GPR151 activ: -1; TEAD-YAP block: 56*; FBW7 act: 0

Results for COc1cc(/C=C(\C#N)C(=O)Nc2ccc(F)cc2)cc([N+](=O)[O-])c1O ?
MITF inh: -5; GPR151 activ: -1; TEAD-YAP block: 37*; FBW7 act: 0

Results for CCOc1ccc(-n2c(SCC#N)nc3c(sc(=S)n3-c3ccc(C)cc3C)c2=O)cc1 ?
MITF inh: 2; GPR151 activ: 0; TEAD-YAP block: 8; FBW7 act: 0

How did CCOC(=O)c1[nH]c(C)c(CNC2CCCCC2)c1C do in these assays?
MITF inh: 13; GPR151 activ: 1; TEAD-YAP block: 3; FBW7 act: 0

How did O=C1CCCN1CCCNc1nc(Nc2ccc(N3CCOCC3)cc2)c2ncn(-c3ccsc3)c2n1 do in these assays?
MITF inh: 19; GPR151 activ: 0; TEAD-YAP block: 47*; FBW7 act: 0

How did CCOC(=O)C1CCCN(c2c(NCCCN3CCN(C)CC3)c(=O)c2=O)C1 (configuration not stated) do in these assays?
MITF inh: -3; GPR151 activ: 0; TEAD-YAP block: 5; FBW7 act: 0

How did CN1CCN(c2ccnc3c(-c4ccc(O)cc4)cnn23)CC1 do in these assays?
MITF inh: 78*; GPR151 activ: 0; TEAD-YAP block: 43*; FBW7 act: -1

What do the screens show for `CCOC(=O)C(CC(C)C)NC(=O)C(NC(=O)OC(C)(C)C)C(C)C` (configuration not stated)?
MITF inh: 4; GPR151 activ: 0; TEAD-YAP block: 7; FBW7 act: 0

What do the screens show for `Cc1cc(C(=O)Nc2c(C)nn(Cc3c(Cl)cccc3Cl)c2C)no1`?
MITF inh: 0; GPR151 activ: 0; TEAD-YAP block: 33*; FBW7 act: 0

What do the screens show for `Cc1ccc([N+](=O)[O-])cc1-c1ccc(/C=C2/C(=O)NC(=O)N(Cc3ccco3)C2=O)o1`?
MITF inh: 43; GPR151 activ: 0; TEAD-YAP block: -3; FBW7 act: 0
